{"source": "PubChem BioAssay (EPA / NIEHS)", "note": "Results filed as inconclusive are left out. Activity calls are given as the source filed them. Rule for the calls, unless noted: active = hit-call score of the fitted dose curve at least 0.9, where 1 is the maximum; inactive = score below 0.9.", "data": [{"assay": "CCTE_Simmons_MITO_basal_resp_rate: CCTE's HepG2 Seahorse XF Respirometric Screening Assay at Basal Respiratory State, Simmons Lab (AID 2284001)", "details": "actives raise or lower the signal", "outline": "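Basal-phase OCR in HepG2 cells, read at 6-min intervals across a 72-min run, with test compound injected at 125 nM–100 uM final (7 points). Fitted both directions against DMSO; three biological replicates per concentration.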", "values": [{"smiles": "COc1cc(S(=O)(=O)O)c(C)cc1N=Nc1c(O)ccc2cc(S(=O)(=O)O)ccc12", "AC50": "38.7 µM (active)"}, {"smiles": "Cc1cccc(Nc2cc(Cl)nc(SCC(=O)O)n2)c1C", "outcome": "inactive"}, {"smiles": "Cc1c(C(=O)O)c(O)cc2c1C(=O)c1c(O)c([C@@H]3O[C@H](CO)[C@@H](O)[C@H](O)[C@H]3O)c(O)c(O)c1C2=O", "outcome": "inactive"}, {"smiles": "Cc1oc(-c2ccccc2)nc1CCOc1cccc2c1ccn2CCC(=O)O", "AC50": "3.11 µM (active)"}, {"smiles": "C=CCOC(=O)c1ccccc1C(=O)OCC=C", "AC50": "36.2 µM (active)"}]}, {"assay": "CCTE_Simmons_MITO_max_resp_rate: CCTE's HepG2 Seahorse XF Respirometric Screening Assay at Maximal Respiratory State [uncoupled], Simmons Lab (AID 2284002)", "details": "actives raise or lower the signal", "outline": "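HepG2 oxygen consumption was read on a Seahorse XF96 after FCCP uncoupler injection, following test compound injection; 7 concentrations, 125 nM–100 uM final, three biological replicates. Bidirectional fitting against DMSO vehicle baseline.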", "values": [{"smiles": "COc1cc(S(=O)(=O)O)c(C)cc1N=Nc1c(O)ccc2cc(S(=O)(=O)O)ccc12", "outcome": "inactive"}, {"smiles": "Cc1cccc(Nc2cc(Cl)nc(SCC(=O)O)n2)c1C", "outcome": "inactive"}, {"smiles": "Cc1c(C(=O)O)c(O)cc2c1C(=O)c1c(O)c([C@@H]3O[C@H](CO)[C@@H](O)[C@H](O)[C@H]3O)c(O)c(O)c1C2=O", "outcome": "inactive"}, {"smiles": "Cc1oc(-c2ccccc2)nc1CCOc1cccc2c1ccn2CCC(=O)O", "outcome": "inactive"}, {"smiles": "C=CCOC(=O)c1ccccc1C(=O)OCC=C", "outcome": "inactive"}]}, {"assay": "CCTE_Simmons_MITO_inhib_resp_rate: CCTE's HepG2 Seahorse XF Respirometric Screening Assay at Inhibited Respiratory State [full ETC block], Simmons Lab (AID 2284006)", "details": "actives raise or lower the signal", "outline": "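This endpoint is the respiration rate remaining after rotenone/antimycin A block, in HepG2 cells on a Seahorse XF96. Chemicals spanned 125 nM–100 uM final, in three biological replicates. OCR was read every 6 minutes for 72 minutes and compared with DMSO vehicle.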", "values": [{"smiles": "COc1cc(S(=O)(=O)O)c(C)cc1N=Nc1c(O)ccc2cc(S(=O)(=O)O)ccc12", "AC50": "23.8 µM (active)"}, {"smiles": "Cc1cccc(Nc2cc(Cl)nc(SCC(=O)O)n2)c1C", "outcome": "inactive"}, {"smiles": "Cc1c(C(=O)O)c(O)cc2c1C(=O)c1c(O)c([C@@H]3O[C@H](CO)[C@@H](O)[C@H](O)[C@H]3O)c(O)c(O)c1C2=O", "AC50": "3.25 µM (active)"}, {"smiles": "Cc1oc(-c2ccccc2)nc1CCOc1cccc2c1ccn2CCC(=O)O", "outcome": "inactive"}, {"smiles": "C=CCOC(=O)c1ccccc1C(=O)OCC=C", "outcome": "inactive"}]}, {"assay": "CCTE_Simmons_MITO_viability: CellTiter-Glo Viability Assessment for CCTE's HepG2 Seahorse XF Respirometric Screening Assay [post-hoc], Simmons Lab (AID 2284007; active = hit-call score of the fitted dose curve at least 0.9, where 1 is the maximum;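 for AC50: cells exposed to chemical for 90 min before the ATP read; actives lower ATP signal relative to DMSO baseline meaning reduced viability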)", "details": "not given", "outline": "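Luciferase-coupled ATP read-out after the Seahorse run: HepG2 cells treated 90 minutes with test chemical, 7-point series of 125 nM–100 uM final, in triplicate biological runs. Vehicle DMSO; dichlone as positive control over 8 concentrations.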", "values": [{"smiles": "COc1cc(S(=O)(=O)O)c(C)cc1N=Nc1c(O)ccc2cc(S(=O)(=O)O)ccc12", "AC50": "50 µM (active)"}, {"smiles": "Cc1cccc(Nc2cc(Cl)nc(SCC(=O)O)n2)c1C", "outcome": "inactive"}, {"smiles": "Cc1c(C(=O)O)c(O)cc2c1C(=O)c1c(O)c([C@@H]3O[C@H](CO)[C@@H](O)[C@H](O)[C@H]3O)c(O)c(O)c1C2=O", "AC50": "40.1 µM (active)"}, {"smiles": "Cc1oc(-c2ccccc2)nc1CCOc1cccc2c1ccn2CCC(=O)O", "outcome": "inactive"}, {"smiles": "C=CCOC(=O)c1ccccc1C(=O)OCC=C", "outcome": "inactive"}]}, {"assay": "CCTE_Shafer_MEA_acute_spike_number: CCTE's Neural Acute Assay for Total Number of Spikes, Shafer Lab (AID 2284008);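 for AC50: curve fitted for decrease in spike count so AC50 reflects inhibitors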", "details": "not given", "outline": "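Primary rat cortical neurons on 16-electrode MEA wells; on DIV 13 or 15, 40-min baseline then 40-min recording with compound (0.03-40 uM) at 37 C. Spikes detected at 8x rms noise; percent change versus baseline, DMSO as negative control.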", "values": [{"smiles": "CCCCCCCCCCCCCCCCCC(=O)O", "outcome": "inactive"}, {"smiles": "Nc1ccccc1N", "outcome": "inactive"}, {"smiles": "Nc1ccc2c(c1)C(=O)c1ccccc1C2=O", "outcome": "inactive"}, {"smiles": "CC(=O)C(C)=CC1C(C)=CCCC1(C)C", "note": "(stereo not given)", "outcome": "inactive"}, {"smiles": "NCC1(Cc2noc(=O)[nH]2)CCCCC1", "outcome": "inactive"}, {"smiles": "Cc1ccc2ncccc2c1", "outcome": "inactive"}, {"smiles": "O=C(O)CCCCC(=O)O", "outcome": "inactive"}, {"smiles": "NS(=O)(=O)c1cc2c(cc1Cl)NCNS2(=O)=O", "outcome": "inactive"}, {"smiles": "CNCc1cc(F)ccc1Oc1ccc(Cl)c(Cl)c1", "AC50": "3.97 µM (active)"}, {"smiles": "CCCCCCCCCCO", "outcome": "inactive"}, {"smiles": "Clc1cc(Cl)c(Cl)cc1Cl", "outcome": "inactive"}, {"smiles": "FC(F)(F)C(F)(F)C(F)(F)C(F)(F)C(F)(F)C(F)(F)CCI", "outcome": "inactive"}, {"smiles": "CCOC(=O)C(C)(C)Oc1ccc(Cl)cc1", "outcome": "inactive"}, {"smiles": "C[Si]1(C)O[Si](C)(C)O[Si](C)(C)O[Si](C)(C)O1", "outcome": "inactive"}, {"smiles": "C=CCc1ccc(O)c(OC)c1", "outcome": "inactive"}, {"smiles": "Nc1nc(N)c2nc(CNc3ccc(C(=O)N[C@@H](CCC(=O)O)C(=O)O)cc3)cnc2n1", "outcome": "inactive"}, {"smiles": "C=CCOC(=O)c1ccccc1C(=O)OCC=C", "outcome": "inactive"}, {"smiles": "CN1CCCC1=O", "outcome": "inactive"}, {"smiles": "Cc1ccc(C(C)C)c(O)c1", "outcome": "inactive"}, {"smiles": "c1cc(-c2ccncc2)ccn1", "outcome": "inactive"}]}]}
